Data on five molecules can be found in PubChem BioAssay.

Activity calls are given as the source filed them.

Test [1] deals with Plasmodium falciparum Sir2 (PF13_0152, Sir2A). Put plainly: Plasmodium falciparum Sir2A binding compounds – biochemical, small-molecule microarray, 635 nm fluorescence, primary screen (AID 1098).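 Also: score merges spot fluorescence intensity with its signal-to-noise ratio.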 To be noted: fluorescence 635 nm, higher = more signal.
The nature of test [2]: probe aDKK1 binding to arrayed compounds – biochemical, biotinylated probe, 635/667 nm fluorescence, primary screen (AID 1099).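 Also: score merges 667nm spot fluorescence with signal to noise across triplicate slides.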 The conditions noted are these: small-molecule microarray, higher = more signal.
The nature of test [3]: probe aCHRDL2 binding to arrayed compounds – biochemical, biotinylated probe, 635/667 nm fluorescence, primary screen (AID 1100). To be noted: small-molecule microarray, higher = more signal.
Test [4] is described as follows: change in splice reporter luminescence, either direction, cell-based, HEK293, spliceosome inhibition project, primary screen (AID 1101).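 Also: HEK293 cells carrying a splicing-competent luciferase reporter gene; test concentration not given here.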 The conditions noted are these: HEK293 splicing luciferase reporter, 24 h, higher = more signal, called active from +8 up or from −8 down. Background: In a reporter assay the amount or activity of a reporter protein is the signal.

Test [5] addresses Fibroblast growth factor 10 (Homo sapiens) (UniProt O15520). Put plainly: compounds binding fibroblast growth factor 10 – biochemical, small-molecule microarray, 635 nm fluorescence, primary screen (AID 1102). The conditions noted are these: FGF10 binding, fluorescence 635 nm, higher = more signal.
Test [6] concerns glycogen synthase kinase-3 (GSK3A per assay name; protocol says GSK3B). Put plainly: compounds binding glycogen synthase kinase-3 – biochemical, small-molecule microarray, 635 nm fluorescence, GSK3A, primary screen (AID 1103). Also: the record names both GSK3A and GSK3B. To be noted: fluorescence 635 nm, higher = more signal.
Test [7] addresses Epidermal growth factor receptor (Homo sapiens) (UniProt P00533). Kind of test: compounds binding epidermal growth factor receptor – biochemical, small-molecule microarray, 635 nm fluorescence, primary screen (AID 1104).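 Also: score merges 667 nm emission intensity with spot signal to noise over triplicate slides.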 The conditions noted are these: EGFR binding, higher = more signal.
In test [8] the target is Follistatin-related protein 3 (Homo sapiens) (UniProt O95633). Kind of test: compounds binding follistatin-related protein 3 – biochemical, small-molecule microarray, 635 nm fluorescence, primary screen (AID 1105).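 Also: score merges emission near 667 nm and signal to noise per printed spot across three slides.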 To be noted: FSTL3 binding, higher = more signal.
Chain of Follistatin-related protein 3 (Homo sapiens) (O95633 whole entry, looked up): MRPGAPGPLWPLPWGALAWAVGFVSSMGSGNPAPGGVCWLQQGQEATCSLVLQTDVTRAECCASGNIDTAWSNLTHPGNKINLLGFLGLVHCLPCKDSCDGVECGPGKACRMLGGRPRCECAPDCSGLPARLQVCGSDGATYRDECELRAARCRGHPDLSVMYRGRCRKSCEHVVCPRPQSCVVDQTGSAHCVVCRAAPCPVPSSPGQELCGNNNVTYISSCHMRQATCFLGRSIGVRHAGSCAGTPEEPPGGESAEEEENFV
Test [9] addresses Dickkopf-related protein 1 (Homo sapiens) (UniProt O94907). Kind of test: small molecules binding DKK1 protein – biochemical, small-molecule microarray, 635 nm fluorescence scan, primary screen (AID 1106).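 Also: score merges emission near 667 nm with signal to noise over three replicate slides.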 To be noted: higher = more signal.
For test [10], the system named is Inhibin beta A chain (activin A). Kind of test: small molecules binding activin A – biochemical, small-molecule microarray, 635 nm fluorescence scan, primary screen (AID 1107).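 Also: mouse activin A protein probed at 4.33 µg/mL on printed slides; score merges bound-protein fluorescence near 667 nm with spot signal-to-noise.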 The conditions noted are these: INHBA, higher = more signal.
Test [11] concerns Human papillomavirus type 1a protein E7 (residues 44-93). Put plainly: small molecules binding HPV E7 44-93 – biochemical, small-molecule microarray, residues 44-93, 635 nm fluorescence, primary screen (AID 1108).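 Also: E7 fragment applied at 1 µg/mL in TBST for 1 h at 4 C; score combines spot fluorescence with its signal to noise ratio.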 The conditions noted are these: fluorescence 635 nm, higher = more signal.
The nature of test [12]: hepatitis C replication reporter changes, two-sided – Huh7 cells, luciferase reporter, HCV replication inhibitor project, primary screen (AID 1109).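 Also: huh7 hepatoma cells harbouring a luciferase neomycin HCV replicon reporter; luciferase luminescence as measure of HCV replicon replication; test concentration not given here.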 The conditions noted are these: Huh7 HCV replicon luciferase reporter, 48 h; higher = more signal.
The target in test [13] is Left-right determination factor 2 (Homo sapiens) (UniProt O00292). Put plainly: small molecules binding LEFTY2 protein – biochemical, small-molecule microarray, 635 nm fluorescence scan, primary screen (AID 1110). To be noted: higher = more signal.
Chain of Left-right determination factor 2 (Homo sapiens) (O00292 whole entry, looked up): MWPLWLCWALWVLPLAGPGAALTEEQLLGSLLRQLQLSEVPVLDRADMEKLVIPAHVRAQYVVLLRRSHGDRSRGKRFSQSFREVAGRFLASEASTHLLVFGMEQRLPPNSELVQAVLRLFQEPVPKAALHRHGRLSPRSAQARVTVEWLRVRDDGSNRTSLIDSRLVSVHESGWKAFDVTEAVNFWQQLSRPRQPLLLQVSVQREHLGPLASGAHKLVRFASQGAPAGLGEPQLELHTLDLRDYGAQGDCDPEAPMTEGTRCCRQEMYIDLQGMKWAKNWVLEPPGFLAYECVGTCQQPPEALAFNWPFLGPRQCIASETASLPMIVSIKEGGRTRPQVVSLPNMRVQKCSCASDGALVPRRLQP
In test [14] the target is Calmodulin-1 (Homo sapiens) (UniProt P0DP23). Kind of test: small molecules binding calmodulin-1 with EGTA – biochemical, small-molecule microarray, Cy5-labelled CALM1, profiling panel (AID 1111).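 Also: labelled calmodulin applied in Tris saline Tween buffer holding calcium plus EGTA and DTT.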 The conditions noted are these: Cy5-CALM1 binding fluorescence, higher = more signal.
Test [15] shares this target. Put plainly: small molecules binding Ca-loaded calmodulin-1 – biochemical, small-molecule microarray, Cy5-labelled CALM1, plus calcium, artefact control for SMM control-protein annotation, profiling panel (AID 1112).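 Also: score merges spot fluorescence with signal to noise from triplicate slides.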 To be noted: Cy5-CALM1 binding fluorescence, higher = more signal.
A short description of test [16]: probe aWnt5a binding to arrayed compounds – biochemical, biotinylated probe, 635/667 nm fluorescence, primary screen (AID 1113).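 Also: score merges 667 nm fluorescence intensity with signal-to-noise per printed feature.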 To be noted: small-molecule microarray, higher = more signal.
The nature of test [17]: probe aShh binding to arrayed compounds – biochemical, biotinylated probe, 635/667 nm fluorescence, primary screen (AID 1114).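 Also: probe is biotin-labelled aShh protein from a stem cell growth factor screen; measures binding of labelled protein to compounds printed on the slide; score merges feature fluorescence at 667 nm with signal-to-noise.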 To be noted: small-molecule microarray, higher = more signal.
A short description of test [18]: probe aNog binding to arrayed compounds – biochemical, biotinylated probe, 635/667 nm fluorescence, primary screen (AID 1115).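 Also: probe is biotinylated aNog protein used at 0.15 µg/mL for 1 h at 4 C; z-score combines 667 nm fluorescence of each spot with its signal to noise.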 The conditions noted are these: small-molecule microarray, higher = more signal.
Test [19] has as its target Torsin-1A-interacting protein 1 (Homo sapiens) (UniProt Q5JTV8). Kind of test: compound microarray binding of lysate hLAP1 – cell lysate, small-molecule microarray, COS7 lysate, 635/667 nm fluorescence, primary screen (AID 1116). The conditions noted are these: 635 nm fluorescence, higher = more signal.
The target in test [20] is Alpha-bungarotoxin (Bungarus multicinctus) (UniProt P60615). Kind of test: compounds binding labelled alpha-BTX control protein – biochemical, small-molecule microarray, Alexa647 label, 635/667 nm fluorescence, artefact control for SMM control protein annotation, profiling panel (AID 1117). To be noted: alpha-BTX-A647 binding fluorescence, higher = more signal.
Chain of Alpha-bungarotoxin (Bungarus multicinctus) (P60615 whole entry, looked up): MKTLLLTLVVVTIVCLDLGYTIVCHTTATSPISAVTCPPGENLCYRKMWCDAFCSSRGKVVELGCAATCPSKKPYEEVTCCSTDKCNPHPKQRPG

Chain of Dickkopf-related protein 1 (Homo sapiens) (O94907 whole entry, looked up): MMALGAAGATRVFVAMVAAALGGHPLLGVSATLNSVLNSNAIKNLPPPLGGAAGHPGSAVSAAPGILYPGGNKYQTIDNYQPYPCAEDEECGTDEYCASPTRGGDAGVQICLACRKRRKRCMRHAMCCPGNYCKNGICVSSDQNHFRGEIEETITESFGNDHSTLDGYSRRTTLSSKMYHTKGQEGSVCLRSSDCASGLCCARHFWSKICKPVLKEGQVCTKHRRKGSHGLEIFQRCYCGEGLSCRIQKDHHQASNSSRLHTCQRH
Chain of Torsin-1A-interacting protein 1 (Homo sapiens) (Q5JTV8 whole entry, looked up): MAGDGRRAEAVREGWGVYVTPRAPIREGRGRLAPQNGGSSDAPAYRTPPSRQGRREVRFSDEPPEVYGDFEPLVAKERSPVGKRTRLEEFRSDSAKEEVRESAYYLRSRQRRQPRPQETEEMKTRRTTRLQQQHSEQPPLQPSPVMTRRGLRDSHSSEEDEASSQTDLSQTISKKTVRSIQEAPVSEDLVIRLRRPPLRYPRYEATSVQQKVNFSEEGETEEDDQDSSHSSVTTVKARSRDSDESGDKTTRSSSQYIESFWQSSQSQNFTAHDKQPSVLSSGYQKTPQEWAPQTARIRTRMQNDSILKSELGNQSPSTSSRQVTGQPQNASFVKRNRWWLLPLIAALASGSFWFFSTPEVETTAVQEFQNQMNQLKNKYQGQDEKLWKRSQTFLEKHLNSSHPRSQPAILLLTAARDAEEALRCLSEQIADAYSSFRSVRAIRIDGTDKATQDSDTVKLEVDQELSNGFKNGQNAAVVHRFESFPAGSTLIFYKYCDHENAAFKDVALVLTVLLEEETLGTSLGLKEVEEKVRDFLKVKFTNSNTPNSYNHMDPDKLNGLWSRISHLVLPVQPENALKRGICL
Chain of Fibroblast growth factor 10 (Homo sapiens) (O15520 whole entry, looked up): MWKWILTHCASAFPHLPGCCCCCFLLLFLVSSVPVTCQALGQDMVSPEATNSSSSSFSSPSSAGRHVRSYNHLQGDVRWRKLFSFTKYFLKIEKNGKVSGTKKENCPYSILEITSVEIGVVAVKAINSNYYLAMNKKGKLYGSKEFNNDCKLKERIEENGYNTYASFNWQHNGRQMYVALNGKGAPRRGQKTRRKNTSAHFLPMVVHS
Chain of Epidermal growth factor receptor (Homo sapiens) (P00533 whole entry, looked up): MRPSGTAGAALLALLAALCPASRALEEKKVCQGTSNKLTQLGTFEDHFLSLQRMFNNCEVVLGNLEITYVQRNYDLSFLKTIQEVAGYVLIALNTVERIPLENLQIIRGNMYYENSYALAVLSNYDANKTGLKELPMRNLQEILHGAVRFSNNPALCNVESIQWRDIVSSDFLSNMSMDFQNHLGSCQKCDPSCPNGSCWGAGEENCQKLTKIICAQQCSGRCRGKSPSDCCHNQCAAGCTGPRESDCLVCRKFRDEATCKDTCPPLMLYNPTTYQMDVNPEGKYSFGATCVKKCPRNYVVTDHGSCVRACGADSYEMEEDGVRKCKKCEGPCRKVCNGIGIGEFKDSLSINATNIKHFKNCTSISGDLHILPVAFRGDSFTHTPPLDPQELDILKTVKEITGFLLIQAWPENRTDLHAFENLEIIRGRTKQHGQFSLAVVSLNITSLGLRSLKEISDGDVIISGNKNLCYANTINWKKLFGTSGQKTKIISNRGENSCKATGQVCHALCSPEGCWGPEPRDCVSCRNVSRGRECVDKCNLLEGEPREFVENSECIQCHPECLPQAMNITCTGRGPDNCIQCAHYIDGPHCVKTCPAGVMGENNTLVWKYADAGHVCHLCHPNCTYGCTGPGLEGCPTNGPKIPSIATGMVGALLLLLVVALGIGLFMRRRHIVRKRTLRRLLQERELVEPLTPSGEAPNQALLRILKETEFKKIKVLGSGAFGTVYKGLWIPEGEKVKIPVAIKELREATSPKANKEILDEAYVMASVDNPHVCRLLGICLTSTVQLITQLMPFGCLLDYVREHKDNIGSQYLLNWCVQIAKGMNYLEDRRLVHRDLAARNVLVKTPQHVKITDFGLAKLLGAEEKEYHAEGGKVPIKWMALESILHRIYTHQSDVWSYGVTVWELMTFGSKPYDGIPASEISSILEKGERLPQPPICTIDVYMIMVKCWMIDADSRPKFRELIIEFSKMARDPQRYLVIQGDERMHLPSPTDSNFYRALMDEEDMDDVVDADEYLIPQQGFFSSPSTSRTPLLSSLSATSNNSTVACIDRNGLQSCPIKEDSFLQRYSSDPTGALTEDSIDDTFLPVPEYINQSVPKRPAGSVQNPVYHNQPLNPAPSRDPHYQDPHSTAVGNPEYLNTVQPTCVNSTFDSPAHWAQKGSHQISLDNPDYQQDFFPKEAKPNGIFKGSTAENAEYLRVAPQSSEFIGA

Turning to `C=CCOC(=O)[C@@H]1[C@H]2C(=O)O[C@H](c3ccccc3)[C@H](c3ccccc3)N2[C@H](c2ccc(OCCOC(=O)[C@H]3C[C@H]4C(=O)N[C@@H](CCCCNC(C)=O)C(=O)N4[C@H]3c3ccc(O)cc3)cc2)[C@@]12C(=O)Nc1ccc(I)cc12`, the composite z-score was 1.3 in test [1]; -0.173 in test [2]; -0.119 in test [3]; 1.03 in test [5]; 1.28 in [6]; 0.603 in test [7]. Further, the composite z-score in test [8] came out at 1.19; in test [9], 0.394; in test [10] it was 0.565; in [11], 1.39; in test [13], 0.576; in [14], 0.419. Also, the composite z-score in test [15] is 0.232; in test [16], -0.104; in test [17], -0.232; in test [18], -0.0496; in test [19], 0.818; in test [20], 1.07. For the same molecule, the z-score in test [4] is 0.711 (inactive); in test [12], -1.66.
Regarding `CCN1C(C)=C(C(=O)OC)[C@@H](c2ccccc2)N2C(=O)[C@](O)(C(=O)OC)[C@@H](c3ccccc3)C(C(=O)c3ccccc3)=C12`, the composite z-score in [1] was 0.689; in [2], 0.0153; in test [3], -0.396; in [5], 0.436; in test [6], 0.779; in [7], 0.385. The composite z-score was 0.363 in test [8]; 0.812 in test [9]; -0.411 in test [10]; 0.474 in test [11]; 0.499 in test [13]; 0.0865 in test [14]. For the same molecule, the composite z-score was 0.0844 in test [15]; -0.0685 in test [16]; 0.166 in test [17]; 0.158 in [18]; 0.653 in test [19]; 0.232 in [20]. Moreover, the z-score in [4] was -2.45 (inactive); in [12], -1.15.
In the case of `C=CC(=O)O[C@@H](Cc1ccccc1)[C@H]1C2C=CCCC=C2CN1Cc1cccc(Cl)c1` (stereo not given in full), the composite z-score in [1] is -0.426; in test [2], 0.0657; in test [3], 0.502; in test [5], -0.281; in test [6], -1.21; in test [7], -0.506. Moreover, the composite z-score was -0.87 in test [8]; -0.143 in test [9]; 1.11 in test [10]; -2.98 in test [11]; -0.195 in test [13]; -0.82 in test [14]. Moreover, the composite z-score in test [15] is 0.484; in [16], -0.148; in test [17], 0.0022; in test [18], -0.267; in test [19], -0.103; in test [20] it was -0.439. In addition, the z-score in test [4] was -0.855 (inactive); in [12] it was -1.08.
For `COCCOC(=O)N1C(=O)[C@@]2(c3cc(C#CCNC(N)=O)ccc31)[C@H](c1ccc(OCCO)cc1)N1[C@H](c3ccccc3)[C@H](c3ccccc3)OC(=O)[C@H]1[C@@H]2C(=O)N1CCCCCCC1`, the composite z-score is 0.795 in test [1]; 1.48 in [2]; 1.11 in test [3]; 0.198 in test [5]; -0.246 in test [6]; 0.0212 in test [7]. Moreover, the composite z-score in test [8] was 0.895; in test [9] it was 0.199; in test [10] it was 1.69; in test [11] it was 0.853; in test [13], -0.11; in test [14] it was 0.914. Moreover, the composite z-score was 0.966 in test [15]; -0.027 in test [16]; 0.485 in test [17]; 0.401 in [18]; 0.242 in test [19]; 1.24 in test [20]. Also, the z-score is -0.908 (inactive) in test [4] and 0.225 in [12].
As for `C[C@]1(C(=O)NCCN2CCOCC2)c2ccccc2C(=O)N(Cc2ccccc2)[C@H]1c1ccc(CO)cc1`, the composite z-score in test [1] is 1.59; in test [2], -0.082; in test [3] it was 0.606; in [5] it was -0.632; in test [6], -0.748; in test [7] it was -0.491. Also, the composite z-score in [8] is -0.824; in test [9] it was -0.396; in test [10], 0.519; in test [11] it was -0.474; in test [13] it was -1.01; in test [14], -0.193. Moreover, the composite z-score in [15] is 0.349; in [16], 0.763; in test [17], 0.163; in [18] it was -0.195; in [19] it was -0.705; in [20], 0.0519. Besides, the z-score in [4] was -0.675 (inactive); in test [12], -0.326.
